One experiment deals with ICK.
`Cl.NC(=O)c1cccc(Nc2nccc(Nc3ccc(Oc4cccc(Cl)c4)c(Cl)c3)n2)c1` [GW659008]: the Kd was > 10000 nM.

`Cc1cc(N2Cc3ccccc3C2)nc(Nc2ccc(S(=O)(=O)N3CCOCC3)cc2)n1.Cl` [GSK1669917]: the Kd is > 10000 nM.

`O=C(Nc1n[nH]c2nc(-c3nccs3)c(Br)cc12)C1CCCC1` [SB-742609] had a Kd of 220 nM.

In the case of `CS(=O)(=O)c1ccc(-c2nc3n(c2-c2ccncc2)CCC3)cc1` [SKF-105942], the Kd was > 10000 nM.

Another experiment relates to IRAK3.
For `CCn1c(-c2ccccn2)nc2cnccc21` [SB-736398], the Kd came out at 7500 nM.

Regarding `Cc1ccc(NC(=O)Nc2cccc(Cl)c2)cc1-c1ccc(C(=O)Nc2ccncc2)cc1` [GSK1398468], the Kd is > 10000 nM.

Take `Cc1ccc(NC(=O)Nc2cc(C(C)(C)C)nn2-c2ccccc2)cc1` [GSK1014915]: the Kd was > 10000 nM.

`Cc1ccc(NC(=O)Nc2cccc(C(F)(F)F)c2)cc1` [GSK955403]: the Kd was > 10000 nM.

Consider `CS(=O)(=O)c1ccc(-c2c(-c3ncn[nH]3)sc(N3CCOCC3)c2C#N)cc1`, for which the Kd is > 10000 nM.

The test system of another experiment is JAK1(JH2domain-pseudokinase).
Regarding `Cc1cccc(-c2nc(Nc3ccc4[nH]ncc4c3)c3ccccc3n2)n1` [GW857175], the Kd turned out to be 650 nM.

Molecule `Cc1nnc(-c2ccc3occ(-c4ccc(S(C)=O)cc4)c3c2)[nH]1` (stereo not shown) came in with a Kd of 190 nM.

For `COc1ccc2nc(-c3cccc(C)n3)nc(Nc3ccncc3)c2c1` [GSK204919], binding was characterised by a dissociation constant (Kd) of 260 nM.

The subject of a further experiment is JAK2(JH1domain-catalytic).
In the case of `Cl.NC(=O)c1cccc(Nc2nccc(Nc3ccc(Oc4cccc(Cl)c4)c(Cl)c3)n2)c1` [GW659008], the equilibrium dissociation constant (Kd) is 400 nM.

`O=S(=O)(c1ccc(-c2ccnc3[nH]ccc23)cc1)N1CCCC1` [GSK846226] returned an equilibrium dissociation constant (Kd) of 360 nM.

On to `CSc1nn2c(=O)cc(N3CCOCC3)nc2n1Cc1cccc(C(F)(F)F)c1C` [GSK2363608], for which the dissociation constant (Kd) was > 10000 nM.

In the case of `Cc1cccc(-c2cc(Nc3ccncc3)c3ccccc3n2)n1` [GSK223675], the dissociation constant Kd is > 10000 nM.

The next experiment relates to KIT.
Regarding `Cc1ccc(NC(=O)Nc2cccc(Cl)c2)cc1-c1ccc(C(=O)Nc2ccncc2)cc1` [GSK1398468], the Kd came out at 180 nM.

Regarding `Cc1ccc(NC(=O)Nc2cc(C(C)(C)C)nn2-c2ccccc2)cc1` [GSK1014915], the affinity, expressed as Kd, was 260 nM.

Molecule `Cc1ccc(NC(=O)Nc2cccc(C(F)(F)F)c2)cc1` [GSK955403] came in with a Kd of 240 nM.

The values above are taken from paper PMC5540273 (PLoS ONE, 2017).
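Further: kd values determined as follow-up on hits from a single-replicate KINOMEscan panel screen.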
